DT40 TDP1 CPT = qHTS for Inhibitors of human tyrosyl-DNA phosphodiesterase 1 (TDP1): qHTS in cells in presence of CPT | chicken DT40 Tdp1-/-;hTDP1 cells + 20 nM CPT, ATP luminescence, 48 h | Potency, µM (highest dose often 46.2 µM), for the others: at the highest dose activity change, negative = growth inhibition, usual class: inhibitors | 420,000 tested, 12% active; also: nearly all actives have a fitted effect of over 55% in size
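Cell growth measured by CellTiter-Glo luminescence after a minimum 48 h, 37 C compound exposure with 20 nM CPT in Tdp1-knockout DT40 cells stably expressing hTDP1, seeded 400/well; qHTS titration format.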
KB-3-1 cytotox = qHTS assay for MDR1-selective chemotherapeutics: Primary screen using the parental adenocarcinoma cell KB-3-1 | KB-3-1 viability, CellTiter-Glo ATP luminescence, 72 h | Potency, µM (titrated, usually from 46.1 µM), most hits filed as cytotoxic | 400,000 tested, 1.4% active; also: nearly all actives have a fitted effect of over 60% in size
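Multi-concentration cytotoxicity screen in KB-3-1 cells grown in DMEM lacking phenol red with 10% FBS. After 72 h at 37 °C with compound, ATP-dependent luminescence was recorded.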
KB-V1 cytotox = qHTS assay for MDR1-selective chemotherapeutics: Primary screen using the drug-selected MDR subline cells KB-V1; Potency, µM (titrated, usually from 46.1 µM), usual class: cytotoxic; KB-V1 MDR cells viability, CellTiter-Glo, 72 h; 400,000 tested, 3.4% active; also: nearly all actives have a fitted effect of over 60% in size
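Cytotoxicity via CellTiter-Glo luminescence after 72 h compound exposure at 37 degrees C. Cells: drug-selected KB-V1 line, DMEM phenol-red free plus 10% FBS. Compounds tested at multiple concentrations; normalized data fitted to concentration-effect curves.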
HT1080 IDH1KD tx = qHTS for induction of synthetic lethality in tumor cells producing 2HG: qHTS for the HT-1080-IDH1KD cell line; HT-1080 IDH1 knockdown viability, ATP luminescence, 48 h; Potency, µM (series often up to 46.1 µM), for the others: top-dose activity, negative = toxicity, most hits filed as cytotoxic; 360,000 tested, 2% active;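 also: 0% = DMSO wells and -100% = cell-free medium wells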
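In this qHTS, HT-1080 cells depleted of IDH1 are exposed for 48 h at 37 °C to compound titrations. Toxicity is scored from CellTiter-Glo luminescence, with DMSO as full viability and medium alone as none.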
HT1080-NT tox = qHTS for induction of synthetic lethality in tumor cells producing 2HG: qHTS for the HT-1080-NT fibrosarcoma cell line | HT-1080-NT fibrosarcoma viability, CellTiter-Glo ATP luminescence, 48 h | Potency, µM (top dose mostly 46.1 µM), inactives show top-dose activity, negative = less viability, most hits filed as cytotoxic | 360,000 tested, 1.6% active | AID 686970, 2013;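 also: NT is the 2HG producing partner of a matched IDH1 knockdown line; 0% = DMSO-treated cells and -100% = media-only wells without cells; nearly all actives have a fitted effect of over 55% in size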
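A 48-hour cytotoxicity screen used HT-1080-NT cells plated 2 hours before compound delivery. ATP-based CellTiter-Glo luminescence measured viability, normalized to DMSO and no-cell controls.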
TDP1 cell noCPT = qHTS for Inhibitors of human tyrosyl-DNA phosphodiesterase 1 (TDP1): qHTS in cells in absence of CPT. 420,000 tested, 15% active. AID 686978, 2013. Potency, µM (titrated, usually from 46.2 µM), for the others: at the top dose activity change, negative = growth inhibition, most hits filed as inhibitors. DT40 Tdp1-/- hTDP1 cells, no CPT, ATP luminescence, 48 h; also: nearly all actives have a fitted effect of over 55% in size
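A cellular qHTS used chicken DT40 cells lacking endogenous Tdp1 but carrying stably transfected human TDP1. Compounds were applied without camptothecin, and cell growth kinetics were judged by ATP-dependent luminescence after ≥48 hr.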
An asterisk follows results filed as active; i = inactive; ? = inconclusive; · = not tested or not shown; [ ] = another dose, or the depositor's remark. A selection: hits, their analogues and other compounds. The true share with any hit is near 19%. Calls follow the shape of the dose curve; as a rule, active = well fitted curve in the direction sought with a large enough effect; inconclusive = small, poorly fitted or top-dose-only effect, or another doubt; inactive = no such curve, though single readings can be large; an effect the other way counts as inactive or inconclusive. Unless noted, % is scaled to controls: 0 for no effect and ±100 for the full control effect; potency is read from the fitted curve at half-maximal effect.

SMILES	DT40 TDP1 CPT	KB-3-1 cytotox	KB-V1 cytotox	HT1080 IDH1KD tx	HT1080-NT tox	TDP1 cell noCPT
CCCSc1ncc(Cl)c(C(=O)NCc2ccc(C)cc2)n1	-28%	·	·	·	·	-27%
COc1ccccc1N(CC(=O)NC1CCCC1)S(=O)(=O)c1cccc(C(F)(F)F)c1	?	i	i	1%	7%	-8%
COc1ccc(C(=O)Nc2ccc(Cl)c(S(=O)(=O)N3CCOCC3)c2)cc1	?	?	7.3µM*	-4%	3.7µM*	?
CCc1ccc(S(=O)(=O)c2nnn3c2nc(NC2CCCCCC2)c2sccc23)cc1	?	i	i	·	·	16µM*
CN(C)c1ccc(-c2nnc(SCC(=O)NCc3ccco3)n2C)cc1	-8%	i	i	·	·	-18%
CN1CCN(c2nn3c(=O)c4ccccc4nc3s2)CC1	·	i	i	·	·	·
Cn1c(CC(=O)NC(C)(C)CO)c(Sc2ccccc2)c2ccccc21	15µM*	i	i	-20%	-26%	16µM*
O=C(CSc1nc2ccc(Nc3nc(N4CCCC4)nc(N4CCCC4)n3)cc2s1)NCc1ccco1	5.8µM*	i	i	-2%	-6%	6.5µM*
CCOC(=O)Nc1ccc(C)cc1NC(=O)OCC	-8%	i	i	6%	0%	-14%
Cc1ccc(CNc2nc3c(S(=O)(=O)c4ccccc4)nnn3c3ccsc23)cc1	-28%	i	?	·	·	-14%
COc1cc(NC(=O)C2CCN(S(=O)(=O)c3ccc4c(c3)CCCC(=O)N4)CC2)cc(OC)c1	·	i	i	·	·	·
O=C1CCc2cc(-c3csc(-c4ccc(O)cc4)n3)ccc2N1	11µM*	i	i	·	·	3.2µM*
CNC(=O)c1ccc(C)c(NC(=O)C2=C(C)OCCS2)c1	-2%	i	i	11%	8%	12%
O=C(NCc1ccccc1F)C1CCN(c2nn3cc(-c4ccc(F)cc4)nc3s2)CC1	-1%	i	i	·	·	2%
OC[C@@H]1CN(Cc2ccc(-c3ccccc3)cc2)C[C@H](n2cnc3c(Nc4ccccc4)ncnc32)O1	4.1µM*	13µM*	21µM*	10µM*	?	?
CCc1cccc(C)c1NC(=O)c1cc(S(=O)(=O)N(C)Cc2ccccc2)ccc1F	29µM*	i	?	·	·	8.2µM*
CCCCn1c(=NC(=O)c2ccco2)c(C(=O)OCC)cc2c(=O)n3ccccc3nc21	?	i	i	-12%	-6%	23µM*
O=C(NCc1ccc(OC(F)(F)F)cc1)c1cc(-c2ccccc2)nn1CC1CC(c2cccnc2)=NO1 (stereo not given)	?	i	21µM*	-1%	-2%	?
Cc1ccc(-n2ncc3c(=O)n(-c4ccc(C)c(C)c4)c(C)nc32)cc1	?	i	i	0%	2%	18µM*
Clc1ccc2c(SCC3CO3)c3ccccc3nc2c1 (stereo not given)	0.46µM*	?	16µM*	18µM*	?	1.2µM*
COc1ccc(CCNC(=O)c2ccc3c(c2)sc2nc(-c4ccccc4)cn23)cc1OC	5.2µM*	·	·	·	·	7.3µM*
CCc1ccc2oc(C(=O)N3CCN(c4ccc(OC)cc4)CC3)cc(=O)c2c1	11%	i	i	-2%	-4%	?
NC(=O)c1c(NC(=O)COC(=O)c2ccc(O)c(Cl)c2)sc2c1CCCC2	26µM*	i	i	8%	12%	?
O=C(NCc1nnnn1-c1ccc(F)c(F)c1)c1ccc(S(=O)(=O)N2CCOCC2)cc1	-9%	i	i	-1%	-3%	-22%
COc1cccc(NC(=O)CN(C)C(=O)c2cc(-c3ccccc3)nc3ccccc23)c1	?	i	?	-15%	-14%	?
SMILES	DT40 TDP1 CPT	KB-3-1 cytotox	KB-V1 cytotox	HT1080 IDH1KD tx	HT1080-NT tox	TDP1 cell noCPT
CCC1CCCCN1C(=O)Cn1c(=O)n(CCCCCC(=O)NCc2ccccc2Cl)c(=O)c2sccc21 (stereo not given)	?	·	·	·	·	18µM*
Cc1cc(C)c2nc(N(CCCN(C)C)C(=O)c3ccc4c(c3)OCCO4)sc2c1	13µM*	?	26µM*	?	12µM*	16µM*
O=C(c1ccccc1)c1cccc[n+]1[O-]	18%	i	i	-2%	5%	-3%
CC(C)(C)c1ccc(OCc2ccc(C(=O)NCc3cccnc3)o2)cc1	21µM*	i	i	0%	0%	8.2µM*
O=C(NCCC1=CCCCC1)Nc1ccc2nsnc2c1	?	i	i	?	-25%	10µM*
O=C1OCCC1Sc1nc(-c2ccccc2)cs1 (stereo not given)	-18%	i	i	13%	15%	0%
Cc1ccccc1-c1noc(CCC(=O)NCc2ccco2)n1	2%	i	i	3%	-1%	3%
C[C@H]1CN([C@@H](C)CO)C(=O)c2cc(NC(=O)c3ccncc3)ccc2O[C@H]1CN(C)Cc1ccc(C(=O)O)cc1	3%	i	i	8%	12%	20%
Cc1cccc(N2CCN(C(=O)CNC(=O)Cc3ccccc3)CC2)c1C	?	i	i	-10%	-1%	?
COc1ccc(NCc2ccccc2-c2nnc(-c3ccccc3)o2)cc1Cl	-16%	i	?	·	·	-16%
C=CCNC(=O)/C(C#N)=C/c1cn(-c2ccccc2)nc1-c1cccs1	?	i	?	-13%	-22%	?
Cc1nn(C)c(C)c1CN(Cc1nc(-c2cc(F)ccc2F)oc1C)C1CC1	?	i	16µM*	?	-16%	?
O=C1c2cccc3c(N4CCOCC4)c([N+](=O)[O-])cc(c23)C(=O)N1c1cccc2ccccc12	12µM*	?	i	0%	-15%	18µM*
O=C1CCN(S(=O)(=O)c2ccccc2)CCN1CCOCc1ccc(C(F)(F)F)cc1	?	i	?	-2%	-1%	13µM*
COc1ccc(Cl)cc1NC(=O)CN(C)C1CCCCC1	?	i	?	-8%	-12%	?
